Screening results from PubChem.
Anthrax LF prot = anthrax lethal factor protease inhibition; multiplex microsphere protease cleavage assay, LF; inhibition, % at 10 µM; actives 0.12% (n = 360,000); note: plate controls were buffer without enzyme for full effect and enzyme alone for no effect
Target sequence (P15917 whole entry, looked up): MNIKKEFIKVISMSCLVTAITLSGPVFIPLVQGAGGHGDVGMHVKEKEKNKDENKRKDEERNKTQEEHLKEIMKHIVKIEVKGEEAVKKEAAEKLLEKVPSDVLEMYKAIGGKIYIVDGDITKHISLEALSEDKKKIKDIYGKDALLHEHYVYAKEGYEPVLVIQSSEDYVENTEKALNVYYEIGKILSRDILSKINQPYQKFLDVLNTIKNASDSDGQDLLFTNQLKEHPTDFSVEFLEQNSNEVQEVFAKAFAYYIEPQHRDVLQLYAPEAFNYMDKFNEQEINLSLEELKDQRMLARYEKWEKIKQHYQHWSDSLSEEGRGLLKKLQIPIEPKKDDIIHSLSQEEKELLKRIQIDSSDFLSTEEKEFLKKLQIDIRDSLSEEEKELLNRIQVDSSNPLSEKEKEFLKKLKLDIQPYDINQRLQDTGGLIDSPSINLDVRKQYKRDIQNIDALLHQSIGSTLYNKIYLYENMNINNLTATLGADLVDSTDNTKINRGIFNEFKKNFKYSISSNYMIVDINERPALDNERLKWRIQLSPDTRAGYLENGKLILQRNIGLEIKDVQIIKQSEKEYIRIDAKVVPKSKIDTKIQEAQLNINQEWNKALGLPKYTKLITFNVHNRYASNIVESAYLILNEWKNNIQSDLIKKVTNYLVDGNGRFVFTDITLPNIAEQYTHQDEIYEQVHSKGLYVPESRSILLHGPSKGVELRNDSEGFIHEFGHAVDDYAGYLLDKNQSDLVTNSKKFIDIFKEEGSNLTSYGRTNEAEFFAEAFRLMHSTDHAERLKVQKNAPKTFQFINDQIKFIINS
Bead autofluor = counter-screen for toxin protease inhibitors: compound fluorescence | compound autofluorescence counterscreen, microsphere flow cytometry; hits give high values | fluorescence intensity (no concentration beside the values) | actives 3.1% (n = 360,000) | AID 624483; in the data active = fluorescence intensity above about 16000; inconclusive = no clear call, values can overlap the other calls
BoNT-F LC inh = inhibitors of Botulinum neurotoxin F light chain protease. Multiplex microsphere protease cleavage assay, flow cytometry. actives 0.22% (n = 360,000). inhibition, % at 10 µM; in the data active = inhibition above about 35%, passing the limit was not always enough; inconclusive = no clear call, values can overlap the other calls; note: plate controls were buffer without enzyme for full effect and enzyme alone for no effect
BoNT A protease = blocks Botulinum neurotoxin A light chain protease; multiplex microsphere protease substrate cleavage, flow cytometry; inhibition, % at 10 µM; actives 0.17% (n = 360,000); AID 588499; note: plate controls were buffer without enzyme for full effect and enzyme alone for no effect
* marks the source's active call; other numbers are inactive results. An excerpt weighted towards active compounds, which were near 3.5% of everything screened. Cut-off read from the data, not from the text of the source, unless noted: active = inhibition above about 30%; inconclusive = no clear call, values can overlap the other calls; inactive = below that.

Results for O=S(=O)(c1ccc(F)cc1)c1nc(-c2ccccc2F)oc1N1CCCCC1 ?
Anthrax LF prot: -6; Bead autofluor: 20089*; BoNT-F LC inh: 3; BoNT A protease: inconclusive

What do the screens show for `CCOC(=O)C1CCCN(C2CC(=O)N(c3cccc(C(F)(F)F)c3)C2=O)C1` (centres undefined)?
Anthrax LF prot: -3; Bead autofluor: 23785*; BoNT-F LC inh: -5; BoNT A protease: inconclusive

What do the screens show for `Cc1ccc(S(=O)(=O)NCCNC(=O)C2CCCNC2=O)cc1` (centres undefined)?
Anthrax LF prot: -1; Bead autofluor: 4364; BoNT-F LC inh: inconclusive; BoNT A protease: -1

What do the screens show for `CNCCCOc1ccc(C)cc1Br`?
Anthrax LF prot: -1; Bead autofluor: 20475*; BoNT-F LC inh: -3; BoNT A protease: inconclusive

Results for Cc1ccc(S(=O)(=O)NN=C2C(=O)C3CCC2C3Cl)cc1 (centres undefined) ?
Anthrax LF prot: -1; Bead autofluor: 3421; BoNT-F LC inh: -5; BoNT A protease: 0

What do the screens show for `CCOC(=O)c1nnn(-c2nonc2N)c1CN1CCCC1`?
Anthrax LF prot: 9; Bead autofluor: 3989; BoNT-F LC inh: 9; BoNT A protease: -3

What do the screens show for `COc1cccc(-c2nc(CS(=O)(=O)CC(=O)NCCCOC(C)C)c(C)o2)c1`?
Anthrax LF prot: -4; Bead autofluor: 21662*; BoNT-F LC inh: 1; BoNT A protease: inconclusive

What do the screens show for `C=CCc1cc(C=O)cc(OC)c1OCc1c(Cl)cccc1Cl`?
Anthrax LF prot: -2; Bead autofluor: 24171*; BoNT-F LC inh: -5; BoNT A protease: inconclusive

Results for CCSc1ccc([C@@H]2[C@@H]3C(=O)N(CC)C(=O)[C@@H]3[C@]3(C(=O)OC)CCCN23)cc1 ?
Anthrax LF prot: -10; Bead autofluor: 4172; BoNT-F LC inh: -2; BoNT A protease: -1

Results for Cc1ccc(S(=O)(=O)c2c(N)n(NC(=O)C3CC3)c3nc4ccccc4nc23)cc1 ?
Anthrax LF prot: -4; Bead autofluor: 16643*; BoNT-F LC inh: 1; BoNT A protease: 0

How did Cc1ccc(Cc2c(-c3cccc(Br)c3)nc3ccc(Br)cn23)cc1 do in these assays?
Anthrax LF prot: 8; Bead autofluor: 7714; BoNT-F LC inh: 0; BoNT A protease: 9

Results for CC1CCCN(CCCNC(=O)c2ccc(N3CCCC3=O)cc2)C1 (centres undefined) ?
Anthrax LF prot: 1; Bead autofluor: 6008; BoNT-F LC inh: -2; BoNT A protease: 0

What do the screens show for `Cc1cccc(CN(C)CCc2ccccn2)c1`?
Anthrax LF prot: 1; Bead autofluor: 16809*; BoNT-F LC inh: -5; BoNT A protease: -2

How did O=C(CN1C(=O)NC2(CCCC2)C1=O)Nc1nc2ccccc2[nH]1 do in these assays?
Anthrax LF prot: 2; Bead autofluor: inconclusive; BoNT-F LC inh: -2; BoNT A protease: 2

What do the screens show for `C=C(C)CSc1nnc(-c2cc(OC)c(OC)c(OC)c2)n1N`?
Anthrax LF prot: 1; Bead autofluor: 21195*; BoNT-F LC inh: -6; BoNT A protease: -5

What do the screens show for `COc1cccc(COC(=O)CSCC(=O)Nc2ccc(C)cc2)c1OC`?
Anthrax LF prot: 5; Bead autofluor: 3009; BoNT-F LC inh: -6; BoNT A protease: -1

Results for O=C(Cn1cnc2ccccc2c1=O)NCCC(=O)N1CCN(c2ccccc2)CC1 ?
Anthrax LF prot: -5; Bead autofluor: 22618*; BoNT-F LC inh: 2; BoNT A protease: inconclusive

Results for CC1CN(C(=O)CCS(=O)(=O)c2ccccc2)CC(C)O1 (centres undefined) ?
Anthrax LF prot: -5; Bead autofluor: 3171; BoNT-F LC inh: -8; BoNT A protease: -1

What do the screens show for `CC1C=CCC2C(=O)N(c3cccc(C(=O)Nc4ccc(Br)cc4)c3)C(=O)C12` (centres undefined)?
Anthrax LF prot: 0; Bead autofluor: 6379; BoNT-F LC inh: -2; BoNT A protease: -3

Results for COc1cc(/C=C/C(=O)O)cc(S(=O)(=O)Nc2ccc3c(c2)CCC3)c1OC ?
Anthrax LF prot: -11; Bead autofluor: 3106; BoNT-F LC inh: -16; BoNT A protease: -3

What do the screens show for `COc1ccc(CNC(=O)C(C)N2C(=O)COc3ccc(C)cc32)c(OC)c1` (centres undefined)?
Anthrax LF prot: 1; Bead autofluor: 4285; BoNT-F LC inh: 4; BoNT A protease: 0

Results for Cc1ccc(/C(O)=C2\C(=O)C(=O)N(CCCN3CCOCC3)C2c2ccccc2F)cc1 (centres undefined) ?
Anthrax LF prot: -1; Bead autofluor: 2882; BoNT-F LC inh: 0; BoNT A protease: 0

What do the screens show for `CCC1(C)Cc2c(sc3nn[nH]c(=O)c23)CO1` (centres undefined)?
Anthrax LF prot: -1; Bead autofluor: 16707*; BoNT-F LC inh: -2; BoNT A protease: -1

What do the screens show for `COc1ccc(S(=O)(=O)N(C)CC(=O)Nc2cccc(C(C)=O)c2)cc1Cl`?
Anthrax LF prot: 0; Bead autofluor: 18037*; BoNT-F LC inh: 11; BoNT A protease: 7

What do the screens show for `CCN(CC)CCCN1C(=O)C(O)=C(C(=O)c2cc3cccc(OC)c3o2)C1c1ccncc1` (centres undefined)?
Anthrax LF prot: -16; Bead autofluor: 21784*; BoNT-F LC inh: 5; BoNT A protease: inconclusive

How did CC(C)Cn1c(NCCO)nc2ccccc21 do in these assays?
Anthrax LF prot: -1; Bead autofluor: 19740*; BoNT-F LC inh: 0; BoNT A protease: 1

How did C[C@H]1CN([C@@H](C)CO)C(=O)CCCn2nncc2CO[C@H]1CN(C)C(=O)NC1CCCCC1 do in these assays?
Anthrax LF prot: 3; Bead autofluor: 3456; BoNT-F LC inh: -2; BoNT A protease: 0

Results for COc1ccc(NC(=O)c2oc3ccccc3c2C)c(OC)c1 ?
Anthrax LF prot: 0; Bead autofluor: 22634*; BoNT-F LC inh: -3; BoNT A protease: inconclusive

What do the screens show for `CCC(C)[C@H](NC(=O)NCc1ccco1)C(=O)OC` (some centres undefined)?
Anthrax LF prot: -5; Bead autofluor: 3239; BoNT-F LC inh: inconclusive; BoNT A protease: -5

Results for O=C(O)C1C2C=CC(C2)C1C(=O)Nc1cccc(C(F)(F)F)c1 (centres undefined) ?
Anthrax LF prot: 2; Bead autofluor: 3235; BoNT-F LC inh: 50*; BoNT A protease: 3

Results for Cc1nn(-c2ccccc2)c2c1C1(C(=O)N3c4c(cccc41)C(C)CC3(C)C)C(C#N)=C(N)O2 (centres undefined) ?
Anthrax LF prot: -1; Bead autofluor: 22394*; BoNT-F LC inh: 0; BoNT A protease: 2

How did Cc1ccc(S(=O)(=O)NNC(=O)c2ccoc2C)cc1 do in these assays?
Anthrax LF prot: -6; Bead autofluor: 4259; BoNT-F LC inh: -1; BoNT A protease: -1

How did Cc1[nH]nc(N=CC2=C(O)CC(c3ccco3)CC2=O)c1-c1ccc(Cl)cc1 (centres undefined) do in these assays?
Anthrax LF prot: -1; Bead autofluor: 23437*; BoNT-F LC inh: -4; BoNT A protease: -3

How did Cc1c(C(=O)N2CCN(S(=O)(=O)c3cc(F)ccc3F)CC2)oc2ccccc12 do in these assays?
Anthrax LF prot: -1; Bead autofluor: 4299; BoNT-F LC inh: -5; BoNT A protease: -1

What do the screens show for `COC(=O)c1sccc1-c1ccc(/C=N/OC(=O)c2ccccc2)o1`?
Anthrax LF prot: -3; Bead autofluor: 20465*; BoNT-F LC inh: 5; BoNT A protease: 6
